Laboratory results published in PubChem BioAssay AID1159580 (chemical genetic matrix, 2015).
The whole screen tested about 5,500 compounds, of which about 2,000 (36%) were called active. Inconclusive results (about 18%) are left out. Cut-off read from the data, not from the text of the source: active = normalized growth mostly below about 0.91 (no sharp cut-off); inconclusive = no clear call, values can overlap the other calls; inactive = mostly above about 0.92. The list shows a part of the results.

Test: chemical genetic growth profiling, strain panel (AID 1159580);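 note: tested at 20 µM; growth read once vehicle control cultures reached saturation at 30 °C; 1 = growth at the plate median or of vehicle wells; lower values mean less growth of the strain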
Details: S. cerevisiae deletion strains, growth OD
[1] = locus YAL040C, strain CLN3, active compounds read low
[2] = locus YCL061C, strain MRC1 (second series), active compounds read low
[3] = locus YDR363W, strain ESC2, active compounds read low
[4] = locus YER002W, strain NOP16, active compounds read low
[5] = locus YMR263W, strain SAP30, active compounds read low
[6] = locus YNL175C, strain NOP13, active compounds read low
[7] = locus YNL197C, strain WHI3, active compounds read low
[8] = locus YNL224C, strain SQS1, active compounds read low
[9] = locus YOR083W, strain WHI5 (second series), active compounds read low

Measured: normalized growth

O=C(OCCN1CCCCC1)c1c[nH]c2ccccc12
inactive: [1] 1 | [2] 1.01 | [3] 0.997 | [4] 1.02 | locus YGR078C, strain PAC10, active compounds read low 1.02 | locus YGR229C, strain SMI1, active compounds read low 0.999 | [5] 0.999 | locus YMR307W, strain GAS1, active compounds read low 1.01 | locus YNL128W, strain TEP1, active compounds read low 1.01 | [6] 1.01 | [7] 1 | [8] 0.994 | [9] 1 | locus YPL055C, strain LGE1, active compounds read low 0.997

CCCc1c(OCCCOc2ccc(OCC(=O)O)cc2)ccc(C(C)=O)c1O
inactive: [1] 0.942 | [2] 0.999 | locus YDR150W, strain NUM1, active compounds read low 0.997 | [3] 1.01 | [4] 1.04 | [5] 1.01 | [6] 0.98 | [7] 0.987 | [8] 0.963 | locus YNL322C, strain KRE1, active compounds read low 1.01 | [9] 0.914 | locus YPL241C, strain CIN2, active compounds read low 1
